# Laboratory results as given in PubChem BioAssay AID1209 (Sanford-Burnham Center for Chemical Genomics, 2008).
# Screen size: about 190,000 compounds; about 810 (0.43%) were called active. Shown is part of a subset that was picked to be rich in actives. Values without a mark were called inactive. No stated cut-off is given here; in the data, active means inhibition above about 50%; inactive means the rest.
# Target: Mannose-6-phosphate isomerase (Homo sapiens) (UniProt P34949)
# Test: MPI enzyme activity inhibition – biochemical, fluorescence intensity, coupled assay, primary screen (AID 1209);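 further: plate controls were DMSO vehicle for no effect and wells lacking substrate for full effect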
# Conditions: purified PMI enzyme, at 20 µM, active compounds read high
# Sequence of Mannose-6-phosphate isomerase (Homo sapiens) (P34949 whole entry, looked up): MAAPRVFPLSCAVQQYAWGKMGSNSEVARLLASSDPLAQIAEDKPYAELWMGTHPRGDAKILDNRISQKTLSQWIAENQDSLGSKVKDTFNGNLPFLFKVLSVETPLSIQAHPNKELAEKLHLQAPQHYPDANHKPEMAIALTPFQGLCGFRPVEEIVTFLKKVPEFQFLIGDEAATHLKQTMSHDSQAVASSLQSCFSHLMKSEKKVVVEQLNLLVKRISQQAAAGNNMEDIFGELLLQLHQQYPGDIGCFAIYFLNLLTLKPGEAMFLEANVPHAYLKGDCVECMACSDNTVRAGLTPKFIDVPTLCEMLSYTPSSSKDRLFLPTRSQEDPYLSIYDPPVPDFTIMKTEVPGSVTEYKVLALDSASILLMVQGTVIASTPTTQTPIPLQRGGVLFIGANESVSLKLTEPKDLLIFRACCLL
row,SMILES,inhibition
1,C=CCOC(=O)C1=C(C)OC(N)=C(C#N)[C@@]12C(=O)N(CC(N)=O)c1ccccc12,-6.8%
2,C=CCN1C(=O)/C(=C/c2cc(C)n(-c3ccccn3)c2C)C(=O)NC1=S,-25.6%
3,O=C1NC(=S)N(c2ccc(Br)cc2)C(=O)/C1=C/N1CCN(C(=O)c2ccco2)CC1,25.8%
4,Cc1cc(/C=C2/C(=O)NC(=O)N(C)C2=O)c(C)n1-c1ccccc1,2.6%
5,Cc1cc(N2C(=O)CC(N3CCC(n4c(=O)[nH]c5ccccc54)CC3)C2=O)no1 (stereo unspecified),6.9%
6,COc1cc(CN2CC3CC(C2)c2cccc(=O)n2C3)cc(OC)c1OC (stereo unspecified),-1.2%
7,CCN(CC)c1ccc(N=Cc2c(O)n(CCc3ccc(OC)c(OC)c3)c(=O)[nH]c2=O)cc1,50% (active)
8,O=C1C(=O)c2ccccc2-c2ccccc21,25.8%
9,CCN(CC)c1ccc(N=Cc2c(O)n(CCC3=CCCCC3)c(=O)[nH]c2=O)cc1,24.6%
10,O=C1C=Cc2ccccc2C1=O,79.1% (active)
11,CC(=O)Nc1ccccc1C(=O)OCc1ccc(F)cc1,1.8%
12,O=C(NC(=O)N1CCC2(CC1)OCCO2)c1ccc(Cl)cc1,10.2%
13,CCN(CC)CCCN=Cc1c(O)n(CCc2ccc(OC)c(OC)c2)c(=O)[nH]c1=O,-10.4%
14,Cc1ccnc(-n2c(C)cc(C=C3C(=O)N(C)C(=S)N(C)C3=O)c2C)c1,23.1%
15,CCOC(=O)c1c(C)n(Cc2ccccc2)c2ccc(OCC(O)Cn3nc(C)cc3C)cc12 (stereo unspecified),16.3%
16,CCOC(=O)c1c(C)n(Cc2ccccc2)c2ccc(OCC(O)Cn3nc(C)nc3C)cc12 (stereo unspecified),15.7%
17,CNC(C(=O)c1ccccc1)C(OC)c1ccc(C)cc1 (stereo unspecified),-37.6%
18,CCN(CC)P(c1n(C)cc[n+]1C)N(CC)CC,54.3% (active)
19,Cc1cc(C=C2C(=O)N(C)C(=O)N(C)C2=O)c(C)n1-c1ccccc1,-25.1%
20,Cc1cc(Oc2ccc(C(F)(F)F)cc2[N+](=O)[O-])c2c3c(c(=O)oc2c1)CCC3,-1.9%
21,CNC(=O)OCc1n(C)cc[n+]1C,20.7%

row,SMILES,inhibition
1,COc1cc2c(cc1O)C[C@H]1NCCc3cc4c(c-2c31)OCO4,6.6%
2,Cc1ccc(NC2=NCCCS2)c(C)c1C,12.6%
3,CCOC(=O)C(NC(=O)C(Cc1ccc(N(CCCl)CCCl)cc1)NC(C)=O)C(C)C (stereo unspecified),-44.3%
4,CS(=O)(=O)N1CCN(C(=N)N[N+](=O)[O-])CC1,-5.1%
5,CN(C)C(=O)OCc1n(C)cc[n+]1C,-9.3%
6,CCOC(=O)c1c(C)n(Cc2ccccc2)c2ccc(OCC(O)CN3C(=O)CNC3=O)cc12 (stereo unspecified),60.1% (active)
7,O=C(CNC(=O)c1cccc(Cl)c1)Nc1ccc(Br)cc1C(=O)c1ccccc1,17.1%
8,O=C(NC1(C(F)(F)F)Oc2ccccc2O1)N1CCC2(CC1)OCCO2,32.9%
9,Nc1ccc(Cl)cc1C(=O)c1ccccc1Cl,5.4%
10,Cc1ccc(N2C(=O)/C(=C/N3CCN(C(=O)c4ccco4)CC3)C(=O)NC2=S)cc1C,37.6%
11,O=C1C(=O)c2cccc3cccc1c23,17.2%
12,CSCCC(N=Cc1c(O)n(-c2ccc(F)cc2)c(=O)[nH]c1=O)C(=O)OC(C)(C)C (stereo unspecified),12.2%
13,CCn1cc(CN2CCCC(C(=O)c3cccc(OC)c3)C2)c(C)n1 (stereo unspecified),13%
14,CCOC(=O)C1=C(C)OC(N)=C(C#N)C12C(=O)N(C)c1ccccc12 (stereo unspecified),5.2%
15,C/C(=N\N1CCCCC1c1cccnc1)c1c(O)n(C2CCCCC2)c(=S)[nH]c1=O (stereo unspecified),5.8%
16,Cc1cccc(N2C(=O)/C(=C/N3CCN(C(=O)c4ccco4)CC3)C(=O)NC2=S)c1,55.5% (active)
17,O=C(NC1(C(F)(F)F)Oc2ccc(Cl)cc2O1)N1CCC2(CC1)OCCO2 (stereo unspecified),79.1% (active)
18,Cc1cc(C=C2C(=O)N(C)C(=S)N(C)C2=O)c(C)n1-c1cccnc1,59.6% (active)
19,C#CCN1C(=O)C2(C(C#N)=C(N)OC(C)=C2C(=O)OCc2ccccc2)c2ccccc21 (stereo unspecified),51.6% (active)
20,C=CCN1C(=O)/C(=C/c2cc(C)n(-c3cccnc3)c2C)C(=O)NC1=S,50.2% (active)
